Results published in article PMC4336329 (PLoS ONE, 2015).
About 14,000 (4.5%) of roughly 310,000 compounds showed an effect of 50% or more. The effect is printed as a negative number. What follows is part of a selection rich in strong results, with near analogues and random picks from the rest.

target: human ether-à-go-go-related gene (hERG) potassium channel (human, UniProt Q12809); assay: primary screen, population patch clamp on CHO cells stably expressing hERG; higher = less effect of the substance
Sequence (Q12809 whole entry, looked up): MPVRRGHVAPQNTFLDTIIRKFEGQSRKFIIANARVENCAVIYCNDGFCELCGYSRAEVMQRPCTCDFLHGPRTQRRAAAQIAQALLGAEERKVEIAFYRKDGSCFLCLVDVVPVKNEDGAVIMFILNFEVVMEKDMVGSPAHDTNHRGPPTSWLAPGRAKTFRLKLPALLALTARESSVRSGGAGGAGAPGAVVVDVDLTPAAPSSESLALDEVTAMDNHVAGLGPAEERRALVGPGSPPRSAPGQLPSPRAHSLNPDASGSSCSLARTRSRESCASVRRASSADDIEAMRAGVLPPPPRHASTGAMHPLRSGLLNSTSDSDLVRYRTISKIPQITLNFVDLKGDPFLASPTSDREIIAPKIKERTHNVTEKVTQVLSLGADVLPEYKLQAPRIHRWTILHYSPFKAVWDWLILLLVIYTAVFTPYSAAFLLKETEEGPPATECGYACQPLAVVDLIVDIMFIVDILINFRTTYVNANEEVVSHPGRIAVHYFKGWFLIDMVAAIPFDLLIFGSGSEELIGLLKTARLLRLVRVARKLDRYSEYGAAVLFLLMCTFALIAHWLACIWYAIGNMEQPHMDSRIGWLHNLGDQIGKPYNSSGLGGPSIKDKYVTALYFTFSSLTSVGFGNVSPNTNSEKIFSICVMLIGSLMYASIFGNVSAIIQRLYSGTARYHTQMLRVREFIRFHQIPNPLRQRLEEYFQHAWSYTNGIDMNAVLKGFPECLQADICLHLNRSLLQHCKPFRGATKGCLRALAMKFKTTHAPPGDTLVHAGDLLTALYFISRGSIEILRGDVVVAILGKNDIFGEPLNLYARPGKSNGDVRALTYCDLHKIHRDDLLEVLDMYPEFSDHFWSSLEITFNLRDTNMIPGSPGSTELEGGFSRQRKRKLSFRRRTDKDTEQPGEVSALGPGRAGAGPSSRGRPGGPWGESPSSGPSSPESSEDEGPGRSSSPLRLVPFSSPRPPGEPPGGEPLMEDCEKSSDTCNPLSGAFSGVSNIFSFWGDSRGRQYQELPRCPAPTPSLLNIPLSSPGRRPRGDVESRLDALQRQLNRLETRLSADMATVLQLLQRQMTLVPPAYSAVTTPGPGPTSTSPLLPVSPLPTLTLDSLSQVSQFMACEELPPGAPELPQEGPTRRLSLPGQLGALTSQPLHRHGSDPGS
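Note: peak tail current of the secondary pulse compared with the same well before compound.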

Point of comparison: `COc1cc(CN2CCN(C(O)(c3ccccc3)c3ccccc3)CC2)cc(OC)c1OC.O=C(O)C(=O)O`, “hERG current change (%, negative = inhibition) at 10uM” value -55.1%. Against it:
- COc1ccc(CN2CCN(Cc3ccc(C(F)(F)F)cc3)CC2)c(OC)c1.O=C(O)C(=O)O — lower, -74.1%
- COc1cccc(CN2CCN(C(=O)c3ccc(-c4ccccc4)cc3)CC2)c1OC.O=C(O)C(=O)O — higher, -5.41%
- COc1cc(CN2CCN(C(=O)c3ccccc3F)CC2)cc(OC)c1OC.O=C(O)C(=O)O — higher, 6.56%
- COc1cc(CN2CCN(Cc3ccc(C(F)(F)F)cc3)CC2)cc(OC)c1OC.O=C(O)C(=O)O — higher, -54.1%
- COc1cc(CN2CCN(S(=O)(=O)c3ccc(F)cc3)CC2)cc(OC)c1OC.O=C(O)C(=O)O — higher, -5.89%
- COc1cc(OC)c(OC)cc1CN1CCN(Cc2ccc(C(F)(F)F)cc2)CC1 — higher, -42.3%
- COc1cc(CN2CCCCCC2)cc(OC)c1OC.O=C(O)C(=O)O — higher, 13.8%
- COc1cc(CN2CCN(C(=O)c3cccc4ccccc34)CC2)cc(OC)c1OC.O=C(O)C(=O)O — higher, 4.24%
- COc1cc(CN2CCN(C(=O)c3ccc(-c4ccccc4)cc3)CC2)cc(OC)c1OC.O=C(O)C(=O)O — higher, -54.7%
- COc1ccccc1C1CCN(c2ccc(CO)cc2[N+](=O)[O-])CC1 — higher, 4.52%
- O=C(Nc1cccc2ccccc12)c1cnsn1 — higher, 5.58%
- COC(=O)c1c(C(=O)OC)c2ccccn2c1C(=O)c1ccccc1 — higher, 6.74%
- COCCNC(=O)Cn1nc(-c2ccc(C)cc2)ccc1=O — higher, 8.83%
- CCOc1ccc(C(NC(=O)c2ccco2)c2ccc(OC)c(OC)c2)cc1 (stereo not drawn) — higher, -39.9%
- O=C(NC(=S)NC1CCS(=O)(=O)C1)c1ccccc1 (stereo not drawn) — higher, 14.6%
- O=C(Nc1cccc(S(=O)(=O)N2CCOCC2)c1)c1ccccc1[N+](=O)[O-] — higher, 0.195%
- O=C(CSc1nc2ncc(Cl)cc2[nH]1)Nc1cccc(F)c1 — higher, 12.8%
- FC(F)(F)c1ccc(CN2CCN(Cc3ccco3)CC2)cc1.O=C(O)C(=O)O — higher, 0.168%
- CS(=O)(=O)N1CCN(Cc2ccc(C(F)(F)F)cc2)CC1.O=C(O)C(=O)O — higher, 0.441%
- COc1ccc(CN2CCN(Cc3ccc(C)cc3)CC2)c(OC)c1.O=C(O)C(=O)O — lower, -70.3%
- COc1ccc(CN2CCN(Cc3ccc(C(F)(F)F)cc3)CC2)cc1.O=C(O)C(=O)O — lower, -65.7%
- COc1cccc(C(=O)N2CCN(Cc3ccc(OC)cc3OC)CC2)c1.O=C(O)C(=O)O — higher, -38.9%
- O=c1ccc(-c2ccccc2)nn1Cc1ccc(Cl)cc1 — higher, 2.52%
- COc1ccc(N2Cc3ccccc3C2=O)cc1 — higher, 16.2%
- COc1cc(NC(=O)c2ccc(Cl)cc2)c(Cl)cc1NC(=O)c1cccnc1 — higher, 1.74%
- N#C/C(=C/c1ccc(N2CCCCCC2)o1)c1ccc(Cl)cc1 — higher, -3.68%
- COc1ccc(NC(=O)CN2CCN(c3nc(-c4ccc(F)cc4)cs3)CC2)c(OC)c1 — higher, 20.7%
- COc1cccc(NC(=O)CN2CCN(CC(=O)Nc3ccc(F)cc3)CC2)c1 — lower, -80.3%
- COc1ccc(NC(=O)CN2CCN(CC(=O)Nc3ccc(F)cc3)CC2)cc1Cl — lower, -80.5%
- CCOc1ccc(NC(=O)CN2CCN(CC(=O)Nc3ccc(OC)cc3OC)CC2)cc1 — lower, -74.2%
- COc1cccc(NC(=O)CN2CCN(c3ccccc3F)CC2)c1 — higher, -9.18%
- COc1ccc(NC(=O)CN2CCc3ccccc3C2)c(OC)c1 — higher, -6.9%
- COc1ccc(NC(=O)CN2CCN(S(=O)(=O)c3ccc(F)cc3)CC2)cc1Cl — higher, -1.67%
- COc1ccc(NC(=O)CN2CCN(c3ccc(F)cc3)CC2)cc1Cl — higher, -5.96%
- COc1cccc(NC(=O)CN2CCN(c3ccc(F)cc3)CC2)c1 — higher, -17%
- COc1ccc(C(=O)C2CCN(CC(=O)Nc3ccc(OC)cc3OC)CC2)cc1 — higher, -18.1%
- COc1ccc(NC(=O)CN2CCN(CC(=O)Nc3ccc(F)cc3)CC2)c(OC)c1 — lower, -80.4%
- Cc1ccc(NC(=O)CSC(N)=O)cc1Cl — higher, 7.5%
- Cn1c2ccccc2c(=O)c2ccc(F)cc21 — higher, 0.557%
- COc1ccc(-c2cc(C(=O)N3CCCC3)c3ccccc3n2)cc1OC — higher, 5.86%
- CCCCc1nnc(NC(=O)C23CC4CC(CC(NC(C)=O)(C4)C2)C3)s1 — higher, -1.81%
